Active and inactive are the calls of the source.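 Rule for the calls: active = peak inhibition of the KCNQ2 potassium channel above 30% at some tested dose, plus a fitted dose response curve; inactive = no inhibition at any dose, or no curve.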
molecular target: Potassium voltage-gated channel subfamily KQT member 2 (Rattus norvegicus) (UniProt O88943); assay: rat KCNQ2 channel inhibition, SAR follow-up, selectivity assay for KCNK9 inhibitor project, cell-based, FluxOR thallium flux, CRC set 2 (AID 588800); details: KCNQ2-expressing cells; series mostly up to 30 µM
Sequence (O88943 whole entry, looked up): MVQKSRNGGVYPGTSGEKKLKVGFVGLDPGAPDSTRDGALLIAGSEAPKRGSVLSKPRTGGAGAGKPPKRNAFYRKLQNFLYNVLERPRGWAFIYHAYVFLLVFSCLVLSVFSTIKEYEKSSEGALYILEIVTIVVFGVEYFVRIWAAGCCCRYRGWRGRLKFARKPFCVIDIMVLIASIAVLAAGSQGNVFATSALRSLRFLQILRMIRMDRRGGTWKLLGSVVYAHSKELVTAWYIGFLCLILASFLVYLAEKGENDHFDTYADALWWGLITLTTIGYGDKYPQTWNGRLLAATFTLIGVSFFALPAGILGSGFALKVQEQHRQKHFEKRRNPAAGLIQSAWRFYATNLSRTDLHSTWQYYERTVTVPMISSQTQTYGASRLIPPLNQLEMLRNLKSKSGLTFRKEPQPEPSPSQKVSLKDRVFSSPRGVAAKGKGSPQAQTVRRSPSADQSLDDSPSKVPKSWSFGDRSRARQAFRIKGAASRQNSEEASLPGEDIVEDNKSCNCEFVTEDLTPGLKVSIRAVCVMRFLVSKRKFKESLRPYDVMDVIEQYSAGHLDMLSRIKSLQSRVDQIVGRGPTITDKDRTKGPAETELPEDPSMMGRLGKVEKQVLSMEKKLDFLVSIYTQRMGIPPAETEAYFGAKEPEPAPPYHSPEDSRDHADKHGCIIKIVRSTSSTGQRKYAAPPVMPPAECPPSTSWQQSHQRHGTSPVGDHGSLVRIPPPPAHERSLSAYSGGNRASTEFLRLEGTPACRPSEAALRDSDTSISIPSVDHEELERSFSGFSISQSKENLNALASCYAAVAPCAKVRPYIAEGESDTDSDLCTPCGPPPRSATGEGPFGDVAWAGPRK

For `CCOc1ccccc1NC(=O)c1cccc(NC(=O)c2cccc(C(F)(F)F)c2)c1`, which outcome is on record?
The outcome was “inactive”.

`CC(C1CC2CCC1C2)n1c(-c2ccco2)n[nH]c1=S` (stereo not given) was tested. Which outcome did it give?
The outcome was “inactive”.

Which outcome does the source give for `O=C(Nc1cccc(NC(=O)c2cccc(F)c2)c1)c1ccccc1` here?
The outcome was “inactive”.

`CCOc1ccccc1NC(=O)c1cccc(NC(=O)C2CCCO2)c1` (stereo not given) was tested. Which outcome did it give?
Its outcome is “inactive”.

`CC(C1CC2CCC1C2)n1c(-c2ccoc2)n[nH]c1=S` (stereo not given) was tested. Which outcome did it give?
The outcome was “inactive”.

How did the outcome turn out when `COc1ccccc1C(=O)Nc1cccc(NC(=O)c2ccccc2OC)c1` was run?
The outcome was “inactive”.

How did the outcome turn out when `COc1ccccc1NC(=O)c1cccc(NC(=O)c2ccccc2OC)c1` was run?
The outcome was “inactive”.

For `CCOc1ccccc1C(=O)Nc1cccc(NC(=O)c2ccccc2C(F)(F)F)c1`, which outcome is on record?
The outcome was “inactive”.

With `Cc1cccc(C(=O)Nc2cccc(NC(=O)c3cccc(C(F)(F)F)c3)c2)c1` as the compound, how does the outcome read?
Its outcome is “inactive”.

Which outcome does the source give for `Cc1cccc(C(=O)Nc2cccc(NC(=O)c3ccncc3)c2)c1` here?
The outcome was “inactive”.

`Cc1cccc(C(=O)Nc2cccc(NC(=O)C3CCCCC3)c2)c1` was tested. Which outcome did it give?
Its outcome is “inactive”.

How did the outcome turn out when `O=C(Nc1cccc(NC(=O)c2ccccn2)c1)c1ccccc1` was run?
Its outcome is “inactive”.

`Cc1cccc(C(=O)Nc2cccc(NC(=O)c3cccs3)c2)c1` was tested. Which outcome did it give?
Its outcome is “inactive”.

For `O=C(Nc1cccc(NC(=O)c2ccc(F)cc2)c1)c1ccccc1`, which outcome is on record?
The outcome was “inactive”.

With `CCOc1ccccc1NC(=O)c1cccc(NC(=O)c2ccccc2)c1` as the compound, how does the outcome read?
The outcome was “inactive”.

With `Cc1cccc(C(=O)Nc2cccc(NC(=O)c3cccc(C)c3)c2)c1` as the compound, how does the outcome read?
The outcome was “inactive”.

Which outcome does the source give for `CCOc1ccccc1NC(=O)c1cccc(NC(=O)c2ccc(OC)cc2)c1` here?
The outcome was “inactive”.

How did the outcome turn out when `CC(C1CC2CCC1C2)n1c(-c2ccc(Cl)cc2)n[nH]c1=S` (stereo not given) was run?
The outcome was “inactive”.

How did the outcome turn out when `CCOc1ccccc1NC(=O)c1cccc(NC(=O)CC2CCCC2)c1` was run?
The outcome was “inactive”.

For `COc1ccccc1-c1n[nH]c(=S)n1C(C)C1CC2CCC1C2` (stereo not given), which outcome is on record?
The outcome was “inactive”.

With `CCOc1ccccc1C(=O)Nc1cccc(NC(=O)c2cccc(C)c2)c1` as the compound, how does the outcome read?
Its outcome is “inactive”.

How did the outcome turn out when `O=C(Nc1cccc(NC(=O)c2ccco2)c1)c1ccccc1` was run?
Its outcome is “inactive”.

For `CCOc1ccc(NC(=O)c2cccc(NC(=O)C3CCCC3)c2)cc1`, which outcome is on record?
The outcome was “inactive”.

For `Cc1cccc(C(=O)Nc2cccc(NC(=O)c3ccc(N(C)C)cc3)c2)c1`, which outcome is on record?
Its outcome is “inactive”.

With `CCOc1ccccc1NC(=O)c1cccc(NC(=O)c2ccccc2C)c1` as the compound, how does the outcome read?
The outcome was “inactive”.

With `O=C(Nc1cccc(NC(=O)c2cccs2)c1)c1ccccc1` as the compound, how does the outcome read?
Its outcome is “inactive”.

How did the outcome turn out when `CC(C1CC2CCC1C2)n1c(-c2ccsc2)n[nH]c1=S` (stereo not given) was run?
The outcome was “inactive”.

`Cc1cccc(-c2n[nH]c(=S)n2C(C)C2CC3CCC2C3)c1` (stereo not given) was tested. Which outcome did it give?
The outcome was “inactive”.

`CCOc1ccccc1NC(=O)c1cccc(NC(=O)c2cccc(Cl)c2)c1` was tested. Which outcome did it give?
The outcome was “inactive”.

With `COc1ccccc1C(=O)Nc1cccc(NC(=O)c2ccccc2C)c1` as the compound, how does the outcome read?
The outcome was “inactive”.

Which outcome does the source give for `COc1ccccc1NC(=O)c1cccc(NC(=O)c2ccccc2)c1` here?
Its outcome is “inactive”.

Which outcome does the source give for `Cc1cccc(C(=O)Nc2cccc(NC(=O)c3ccc(Cl)cc3)c2)c1` here?
Its outcome is “inactive”.

How did the outcome turn out when `CCOc1ccccc1NC(=O)c1cccc(NC(=O)c2ccccc2OC(F)(F)F)c1` was run?
The outcome was “inactive”.

How did the outcome turn out when `O=C(Nc1cccc(NC(=O)c2cccc(Cl)c2)c1)c1ccccc1` was run?
Its outcome is “inactive”.

How did the outcome turn out when `CN(C)c1ccc(C(=O)Nc2cccc(NC(=O)c3ccccc3)c2)cc1` was run?
The outcome was “inactive”.
